The list is not random: actives were taken first. Their share in the collection is about 18%.
TDP1 cell noCPT – qHTS for Inhibitors of human tyrosyl-DNA phosphodiesterase 1 (TDP1): qHTS in cells in absence of CPT | DT40 Tdp1-/- hTDP1 cells, no CPT, ATP luminescence, 48 h | Potency, µM (titrated, usually from 46.2 µM), without a hit: top-dose activity change, negative = growth inhibition, most hits filed as inhibitors | 420,000 compounds, 15% hits; note: potency is the fitted concentration of half-maximal effect; nearly all actives have a fitted effect of over 55% in size
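Compound effects on proliferation are scored in DT40 Tdp1-/-;hTDP1 cells in the absence of CPT. ATP levels (CellTiter-Glo luminescence) are recorded after a ≥48 hr, 37 °C incubation.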
DT40 TDP1 CPT – qHTS for Inhibitors of human tyrosyl-DNA phosphodiesterase 1 (TDP1): qHTS in cells in presence of CPT; chicken DT40 Tdp1-/-;hTDP1 cells + 20 nM CPT, ATP luminescence, 48 h; Potency, µM (titrated, usually from 46.2 µM), for inactives: at the highest dose activity change, negative = growth inhibition, actives largely listed as inhibitors; 420,000 compounds, 12% hits; AID 686979, 2013; note: potency is the fitted concentration of half-maximal effect; nearly all actives have a fitted effect of over 55% in size
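Chicken DT40 Tdp1-/- cells stably complemented with human TDP1 were seeded at 400 cells/well in medium containing 20 nM camptothecin, exposed to pin-transferred compounds, and grown at 37 °C for at least 48 hr. Viability was read as ATP luminescence.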
IL1B secr inh – qHTS for Inhibitors of Inflammasome Signaling: IL-1-beta AlphaLISA Primary Screen; activity change, % at 57.5 µM; 360,000 compounds, 4.7% hits; THP-1 LPS/ATP IL-1B secretion, AlphaLISA, 16 h; active compounds read low; in the data active = activity change below about -50%; inconclusive = mostly about -30% to -49%
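THP-1 cells pretreated 1 hr with compounds (up to 57.5 uM final), then stimulated with LPS (250 ng/mL final) plus ATP (1.25 mM final); secreted IL-1B measured by AlphaLISA after 16 hr, decreased signal indicating inhibition.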
TDP1 block – qHTS Assay for Inhibitors of Tyrosyl-DNA Phosphodiesterase (TDP1); 350,000 compounds, 0.28% hits; Tyrosyl-DNA phosphodiesterase 1 (Homo sapiens), Q9NUW8; Potency, µM (series often up to 130 µM), for the others: top-dose activity change, negative = inhibition, actives largely listed as inhibitors; recombinant TDP1, AlphaScreen DNA substrate cleavage; note: potency is the fitted concentration of half-maximal effect; nearly all actives have a fitted effect of over 40% in size
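AlphaScreen read-out: signal falls as enzyme removes the 3' tyrosine-FITC from a 5'-biotinylated DNA oligo (15 nM, 5 min, RT). Enzyme was E. coli-made recombinant Tdp1 at 1 nM, exposed to compound for 15 min beforehand; beads 10 ug/ml, 10 min.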
CtBP-E1A blk – qHTS Assay for Inhibitors of the CtBP/E1A Interaction. AlphaScreen GST-E1A/His-CtBP binding, 1536-well; active compounds read low. 340,000 compounds, 0.49% hits. CtBP / adenovirus E1A interaction (AlphaScreen). AID 651724, 2012. activity change, % (no concentration beside the values); in the data active = activity change below about -65%; inconclusive = mostly about -30% to -63%
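Homogeneous bead-based format: GST-tagged E1A captured on glutathione donor beads, His-tagged CtBP on nickel acceptor beads; compounds precede bead addition by 2 h at 37 °C.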
Six1-Eya2 inh – qHTS Assay for Inhibitors of the Six1/Eya2 Interaction; Homeobox protein SIX1 (Homo sapiens) + Protein phosphatase EYA2 (Homo sapiens), …; AlphaScreen GST-Six1/His-Eya2 binding, biochemical; active compounds read low; 360,000 compounds, 0.56% hits; activity change, % (test concentration not listed); in the data active = activity change below about -65%; inconclusive = mostly about -30% to -63%
Target sequence (O00167 whole entry, looked up): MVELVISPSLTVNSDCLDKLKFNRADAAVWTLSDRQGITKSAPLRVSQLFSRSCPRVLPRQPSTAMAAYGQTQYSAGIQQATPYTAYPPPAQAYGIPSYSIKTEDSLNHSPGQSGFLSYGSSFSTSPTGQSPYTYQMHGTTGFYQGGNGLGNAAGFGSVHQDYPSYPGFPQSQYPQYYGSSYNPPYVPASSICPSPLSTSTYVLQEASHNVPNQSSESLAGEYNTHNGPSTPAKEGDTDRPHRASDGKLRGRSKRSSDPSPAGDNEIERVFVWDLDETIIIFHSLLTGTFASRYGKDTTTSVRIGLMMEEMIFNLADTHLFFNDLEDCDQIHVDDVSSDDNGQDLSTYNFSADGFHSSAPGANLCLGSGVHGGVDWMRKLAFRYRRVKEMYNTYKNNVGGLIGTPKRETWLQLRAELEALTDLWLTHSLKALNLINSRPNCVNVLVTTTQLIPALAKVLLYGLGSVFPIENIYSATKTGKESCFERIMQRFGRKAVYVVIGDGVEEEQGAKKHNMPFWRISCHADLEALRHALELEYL
Target sequence (Q15475 whole entry, looked up): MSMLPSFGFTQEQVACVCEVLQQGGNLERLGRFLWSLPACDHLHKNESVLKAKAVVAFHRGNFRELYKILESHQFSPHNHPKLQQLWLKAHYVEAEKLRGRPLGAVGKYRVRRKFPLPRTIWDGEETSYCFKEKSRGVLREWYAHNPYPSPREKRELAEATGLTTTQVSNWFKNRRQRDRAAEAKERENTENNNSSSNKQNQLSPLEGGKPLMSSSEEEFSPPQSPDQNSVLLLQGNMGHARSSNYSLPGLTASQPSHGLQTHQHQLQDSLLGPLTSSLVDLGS
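GST-Six1 + His-Eya2 (5X stock: 250/500 nM); Tris pH 8.0, 300 mM NaCl, 0.05% BSA, 0.02% Tween 20; GSH donor/Ni acceptor beads; 1 h 37 °C dark; AlphaScreen readout.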
Active calls of the source: *; ? = inconclusive; / = no result given; [ ] = remark or other dose. Unless noted, calls come from the whole dose curve; as a rule, active = well fitted curve in the direction sought with a large enough effect; inconclusive = small, poorly fitted or top-dose-only effect, or another doubt; inactive = no such curve, though single readings can be large; an effect the other way counts as inactive or inconclusive. % is set by controls: 0 for no effect and ±100 for the full control effect.

SMILES | TDP1 cell noCPT | DT40 TDP1 CPT | IL1B secr inh | TDP1 block | CtBP-E1A blk | Six1-Eya2 inh
CCc1nc2ccc(C(=O)N(C)CCCN(C)C)cn2c1N(C)Cc1cc2ccccc2s1 | 21µM* | ? | -9 | / | -4 | -10
O=C(CN1CCCC1c1ccc2c(c1)OCCO2)NC(=O)Nc1ccccc1F (stereo not drawn) | -24% | -17% | -5 | -11% | -2 | -7
CCCC1=NN(C(=O)Cc2ccc(OC)c(OC)c2)C(O)(C(F)(F)F)C1 (stereo not drawn) | -25% | -17% | 49 | 1% | / | 7
C/C=C/c1ccc(OCC(=O)Nc2cc(OC)c(OC)c(OC)c2)c(OC)c1 | 12µM* | 13µM* | -11 | 8% | -15 | -11
O=c1cc(O)c2sc3nc4c(c(C(F)(F)F)c3c2[nH]1)CCCCC4 | ? | -18% | 19 | / | 3 | -5
O=Cc1cc2ccccc2nc1SCc1ccc(Cl)cc1 | 1µM* | 1µM* | -3 | -3% | 6 | 11
NS(=O)(=O)c1ccc(NC(=O)Nc2cccc3ccccc23)cc1 | 19% | 5% | -18 | 0% | -1 | 2
CC(C)Nc1nc(NC(C)C)nc(N(C)N)n1 | ? | -9% | 41 | 6% | ? | ?
O=C(/C=C/c1ccccc1Cl)N(Cc1cccs1)C1CCS(=O)(=O)C1 (stereo not drawn) | ? | ? | -23 | / | -4 | -3
Cc1cc(C)c(S(=O)(=O)N2CCCOC2CNC(=O)C(=O)NCCc2c[nH]c3ccccc23)c(C)c1 (stereo not drawn) | 15µM* | ? | -15 | -6% | -9 | -16
CCOc1ccc(-n2c(=O)c3c(C)c(C)sc3n(CC(=O)N(CC)Cc3ccccc3)c2=O)cc1 | 12µM* | 18µM* | / | 5% | / | /
O=c1ccc2cc(S(=O)(=O)N3CCN(c4ccccc4F)CC3)ccc2[nH]1 | ? | ? | 46 | / | -2 | -2
COc1cccc(Cn2c(=O)c(-c3ccc(F)cc3)nc3cnc(OC)nc32)c1 | 1% | 6% | / | / | / | /
N/C(=N\OC(=O)N1CCOCC1)c1ccc(Br)cc1 | ? | 21µM* | -21 | 3% | / | -7
O=C(CCNS(=O)(=O)c1ccc(Cl)cc1)OCC(=O)c1ccc[nH]1 | -6% | 10% | -2 | 6% | -1 | -2
O=C(N/N=C1/CCS(=O)(=O)c2ccc(F)cc21)c1cccnc1 | 15% | 6% | 46 | 9% | -1 | -3
CCN1C(=O)/C(=c2\o/c(=C3\C=Cc4ccccc4N3CC)c(=O)n2CC)SC1=S | -28% | -25% | -9 | 6% | 6 | -19
CCOC(=O)c1sc2nc3c(SCC(=O)O)cc(C(=O)c4cc(F)ccc4O)cn3c(=O)c2c1C | -12% | -10% | 14 | 35µM* | -1 | -8
Cc1ccc2c(c1)c1nc3ccccc3nc1n2CCN1CCOCC1 | 18µM* | ? | -58* | 1% | 2 | 9
O=[N+]([O-])c1cccnc1N1CCCCC1 | 5% | -2% | 8 | 4% | -4 | -1
Cc1cccc(C)c1NC(=O)c1c(O)c2ccccc2[nH]c1=O | ? | 18µM* | -6 | 4% | 9 | -1
CC1CCN(C(=O)c2ccc3c(c2)N(Cc2ccccc2F)C(=O)c2ccccc2S3(=O)=O)CC1 | ? | ? | / | 6% | / | /
CC/C(=N\NC(=O)c1cc(C)nc2ccccc12)c1ccc(C)s1 | ? | 7% | 33 | 8% | -12 | -23
O=C1CC(c2ccco2)Cc2nc(Nc3ccc(F)cc3)ncc21 (stereo not drawn) | 23µM* | ? | ? | 7% | -3 | -13
COc1cccc(/C=C/c2nc(C#N)c(NCCc3ccccc3)o2)c1 | 15µM* | ? | / | -5% | / | /
SMILES | TDP1 cell noCPT | DT40 TDP1 CPT | IL1B secr inh | TDP1 block | CtBP-E1A blk | Six1-Eya2 inh
CCOC(=O)c1cc2sccc2n1CC(=O)N1CCCc2ccccc21 | ? | ? | -50* | 2% | -8 | -3
CCC1=C(c2ccc(C)cc2)S(=O)(=O)N=C1N1CCC(C(=O)NCc2ccc(C)cc2)CC1 | ? | ? | / | 4% | / | /
CC(/C=C/c1ccccc1)=N\NC(=O)c1ccc2c(c1)OCCO2 | ? | ? | -11 | 4% | -9 | -3
C=Cc1cccc(NC(=O)c2ccc(NC(=O)c3ccco3)cc2)c1 | 6.5µM* | 15µM* | -10 | 2%[56.1 µM] | -7 | -1
COc1ccc(CCNC(=O)CNC(=O)c2ccc(Br)o2)cc1OC | 4% | -2% | 4 | -16%[0.505 µM] | 0 | 0
COc1cc(C(O)c2nc(-c3ccncc3)cs2)ccc1F (stereo not drawn) | 23µM* | ? | -9 | / | -22 | 1
O=C(CSc1ncccn1)NC1CCCc2ccccc21 (stereo not drawn) | -15% | -25% | 5 | 5% | 10 | 0
Cc1ccc(CCNC(=O)C2CCN(c3nnc(C)c4c(C)n(-c5ccccc5)nc34)CC2)cc1 | -14% | ? | / | 0% | / | /
CCN(CC)S(=O)(=O)c1cc(NC(=O)CCCOc2ccc(C(C)=O)cc2)ccc1C | 18µM* | ? | -2 | 0% | 2 | 2
NC(=O)c1nn(-c2ccccc2)nc1NC(=O)CSc1nnnn1-c1ccc(Cl)cc1 | 16µM* | ? | -13 | 3% | -12 | 1
COC(=O)CNC(=O)C1Cc2ccccc2CN1S(=O)(=O)c1cccs1 (stereo not drawn) | -8% | -18% | -74* | 3% | 9 | 0
Cn1c(=O)c2c(ncn2Cc2ccc(Cl)cc2)n(C)c1=O | 16µM* | 5.8µM* | 8 | 9% | 2 | 2
O=C1Cc2ccccc2Sc2c(OCCN3CCCCC3)cccc21 | ? | ? | -72* | 0% | -5 | -18
O=C(/C=C/c1ccccc1Cl)N(Cc1ccc(Cl)cc1)C1CCS(=O)(=O)C1 (stereo not drawn) | ? | ? | -57* | 0% | 4 | 1
Cc1ccc(CN(C)S(=O)(=O)c2c(C)noc2/C=C/N(C)C)cc1 | 17% | -13% | 4 | 3% | 1 | -9

Screens as filed in PubChem.
